# From PubChem BioAssay (NCATS)
# Several values for one entry are separate records, joined by “and”; a condition that tells them apart may be missing. Identical values can stand only once. Inconclusive results are not listed. A number with no mark means an inactive call. Activity calls are given as the source filed them. Calls follow the shape of the dose curve; as a rule, active = well fitted activation curve with a large enough effect; inconclusive = small, poorly fitted or top-dose-only effect; inactive = flat fitted curve, though single readings scatter. Peptide text beside a SMILES is read from it.
# Assay: Cellular Toxicity (caspase-3) Hek293 (AID 664);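 also: cells exposed to compound for 16 h at 37 °C before readout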
# Conditions: HEK293 caspase-3 activation, DMSO = 0%, 100 µM tamoxifen = 100%; at 92.2 µM (top of the series)
# Text: NIH Chemical Genomics Center [NCGC]
# NIH Molecular Libraries Screening Centers Network [MLSCN]
# National Institutes of Environmental Health Sciences [NIEHS]
# National Toxicology Program [NTP]
# We have developed a 1536-well cell-based assay for quantitative high throughput screening (qHTS) against a number of cell lines to determine in vitro caspase 3/7 of small molecules. This particular assay uses the Hek 293 cell line which is derived from human embryonic kidney cells.
# NCGC Assay Protocol Summary:
# The Caspase-Glo 3/7 assay (Promega) is a homogeneous method to measure caspase-3 and caspase-7 activities in cultured cells. The quantitation of caspase 3/7 activity is based on the cleavage of a peptide-aminoluciferin substrate. After caspase cleaves the substrate the free aminoluciferin is liberated and serves as the substrate of luciferase, which generates the light. The luminescent signal is proportional to amount of caspase 3/7 activity present.
# Using the Caspase-Glo 3/7 assay, the amount of caspase 3/7 activity was measured in the Hek 293 cell line with complete culture medium following compound treatment for 16 hours. The assay was performed in opaque white 1536-well plates. In the screen, tamoxifen and doxorubicin were used as positive controls. Library compounds were measured for their ability to cause the activation of caspase 3/7 in the cell line, as reflected by an increase in luminescence signal, in a concentration-dependent manner. Data were normalized to the controls for basal activity (DMSO only) and 100% stimulation (100 uM tamoxifen). AC50 values were determined from concentration-response data modeled with the standard Hill equation.
# qHTS protocol for caspase 3/7 assay in Hek 293 cells
# [Step] [Parameter] [Value] [Description]
# 2. Time; 5 hr; 37 °C incubation
# 4. Controls; 23 nL; Tamoxifen 0.23 uM to 100 uM & Doxorubicin 7.0 pM to 100 uM
# 5. Time; 16 hr; 37 °C incubation
# 6. Reagent; 5 uL; Caspase-Glo 3/7 reagent
# 7. Time; 20 min; Room Temperature
# 8. Detection; Luminescence; Viewlux plate reader
# Keywords: caspase 3/7, apoptosis, Hek 293 cell line, luminescence, NTPHTS, NTPHTS_NCGC, NIEHS, EPA, DSSTox, MLSMR, MLSCN, NIH Roadmap, qHTS, NCGC
row,SMILES,caspase-3 activation
1,NS(=O)(=O)c1cc(C(=O)O)c(NCc2ccco2)cc1Cl,2.23%
2,COc1c2occc2cc2ccc(=O)oc12,2.24%
3,CC(=O)Nc1ccc(O)cc1,-1.09%
4,Cc1ccc(C)c(OCCCC(C)(C)C(=O)O)c1,-2.65%
5,CCc1nc(N)nc(N)c1-c1ccc(Cl)cc1,101% (active)
6,Nc1ccc(S(N)(=O)=O)cc1,-1.76%
7,CCCCC(CC)COC(=O)C(C#N)=C(c1ccccc1)c1ccccc1 (stereo not drawn),2.23%
8,c1ccc2[nH]c(-c3cscn3)nc2c1,-8.39%
9,CS(=O)(=O)OCCCCOS(C)(=O)=O,-0.303% and 2.3%
10,CN(C)c1ccc2nc3ccc(=[N+](C)C)cc-3sc2c1,-0.51%
11,Cc1cc(O)c2c(c1)C(=O)c1cc(O)cc(O)c1C2=O,-8.76%
12,COC(=O)[C@H](Cc1ccccc1)NC(=O)[C@@H](N)CC(=O)O (H-Asp-Phe-OMe),1.4%
13,CCCc1cc(=O)[nH]c(=S)[nH]1,1.8%
